PLAP act = activators of human placental alkaline phosphatase; P05187; purified PLAP enzyme, luminescent substrate read-out; hits give high values; activation fold at 20 µM; 96,000 compounds, 1.2% hits; AID 696; in the data active means activation fold above about 2
CYP2C9 inhib = human CYP2C9 inhibition; AID 777; CYP2C9 Supersomes, luciferin-H conversion, luminescence; P11712; inhibition, % at 5 µM; 96,000 compounds, 20% hits;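 active means blocking of liver enzyme CYP2C9 beyond about 50% at 5 µM, limit read from the data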
Target sequence (P11712 whole entry, looked up): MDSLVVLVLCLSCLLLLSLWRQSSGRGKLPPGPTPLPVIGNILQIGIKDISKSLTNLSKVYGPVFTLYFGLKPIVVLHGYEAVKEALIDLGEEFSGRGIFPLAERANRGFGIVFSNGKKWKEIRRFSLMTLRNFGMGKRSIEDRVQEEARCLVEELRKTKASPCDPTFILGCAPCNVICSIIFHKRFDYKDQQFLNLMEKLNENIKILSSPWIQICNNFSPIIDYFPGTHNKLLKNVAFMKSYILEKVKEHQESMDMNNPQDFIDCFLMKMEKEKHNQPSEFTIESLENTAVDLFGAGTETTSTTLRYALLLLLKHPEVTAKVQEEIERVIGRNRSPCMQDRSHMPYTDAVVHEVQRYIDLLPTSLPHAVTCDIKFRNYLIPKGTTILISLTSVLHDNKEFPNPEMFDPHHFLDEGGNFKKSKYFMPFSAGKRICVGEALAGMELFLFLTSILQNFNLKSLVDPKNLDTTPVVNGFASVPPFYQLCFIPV
CYP2C19 act = activators of human cytochrome P450 2C19; 96,000 tested, under 10 active; AID 1025; P33261; activation factor at 5 µM; recombinant CYP2C19, luciferin-H EGE luminescence; hits give high values; 0 = fully inhibited enzyme, 1 = untreated enzyme;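 active means activation factor of at least 2 at 5 µM in the primary screen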;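 further: 0 = wells with 2.5 mM tranylcypromine and 1 = vehicle-only wells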
CYP2C19 inhib = inhibitors of human CYP2C19 | AID 778 | CYP2C19 Supersomes, luciferin-H EGE luminescence, 30 min | inhibition, % at 5 µM | 96,000 compounds, 21% hits;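 active means CYP2C19 inhibition above a set limit at 5 µM in the primary screen, cut at about 50% in these data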;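 further: plate controls were negative control wells for no effect and 2.5 mM tranylcypromine positive control for full effect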
CYP2C9 act = CYP2C9 (human) activation; 96,000 compounds, 1.4% hits; recombinant CYP2C9, luciferin-H conversion, luminescence; hits give high values; factor 1 = untreated enzyme, 0 = blocked; AID 1024; P11712; activation factor at 5 µM;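 active means activation factor of 2 or more for CYP2C9 at a 5 µM dose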;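 further: 0 = sulfaphenazole-blocked wells and 1 = vehicle-only wells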
* = called active by the depositor. This is a sample that favours compounds with a hit; in the whole collection about 31% have one here.

SMILES | PLAP act | CYP2C9 inhib | CYP2C19 act | CYP2C19 inhib | CYP2C9 act
O=C(O)c1cccc(NC(=O)c2ccc3c(c2)C(=O)N(CC2CCCO2)C3=O)c1 (stereo not given) | 0.8 | 73* | 0.2 | 77* | 0.3
CCOc1cc(N2C(=O)CC3CS(=O)(=O)CC32)c(OCC)cc1NC(=O)c1ccccc1 (stereo not given) | 1.4 | -5 | 1.1 | -10 | 1
CC(C)NC(=O)c1ccc(CS(=O)(=O)c2ccc(Br)cc2)o1 | 1 | 46 | 0.9 | 13 | 0.5
CCc1ccccc1NC(=O)CSc1nnc(-c2ccco2)n1N | 0.9 | -10 | 0.4 | 56* | 1.1
CCN(CC)CCOCCOc1cc(C)c(Cl)c(C)c1 | 0.8 | -5 | 1 | 3 | 1
COC(=O)c1cc(-c2ccccc2)sc1NC(=O)CN1C(=O)c2ccccc2C1=O | 1.2 | 49 | 0.9 | 12 | 0.5
COc1ccc(-c2nc3cnccn3c2Nc2ccc3c(c2)OCO3)cc1 | 1 | 87* | 0.1 | 88* | 0.1
Cn1c(=O)oc2cc(S(=O)(=O)N3CCC(C(=O)NCC4COc5ccccc5O4)CC3)ccc21 (stereo not given) | 0.9 | -29 | 1.1 | -15 | 1.3
COC(=O)c1cc(=O)n(CCc2ccccc2F)c(=Nc2ccc(F)c(Cl)c2)s1 | 0.7 | 40 | 0.8 | 15 | 0.6
CCn1c(=O)cc(OCC(=O)Nc2ccccc2C#N)c2ccccc21 | 0.9 | 41 | 0.7 | 30 | 0.6
Cc1c(O)ccc(/C(Cc2ccc3ccccc3n2)=N\O)c1O | 1.1 | 88* | 0.3 | 66* | 0.1
Cc1cc(/C=N/n2cnnc2)c(C)n1-c1ccc2c(c1)OCO2 | 1.1 | 88* | 0 | 100* | 0.1
CN(Cc1ccccc1)C(=O)Cn1c(=O)oc2cc(S(=O)(=O)NCc3ccccc3)ccc21 | 1.1 | 4 | 0.9 | 7 | 1
CC(=O)Nc1ccc(S(=O)(=O)NNC(=O)c2cccc3ccccc23)cc1 | 0.9 | 62* | 0.7 | 33 | 0.4
CC(C)n1nnnc1SCC(=O)NCc1ccc2c(c1)OCO2 | 1 | 40 | 0.5 | 46 | 0.6
O=C(CSCc1ccccc1)Nc1cccc(C(=O)Nc2ccccc2C(=O)O)c1 | 1.3 | 95* | 0.9 | 10 | 0
O=C(c1ccc(COc2ccccc2Cl)o1)N1CCN(c2ccccc2)CC1 | 1.7 | 97* | 0.1 | 92* | 0
COc1ccc(S(=O)(=O)NCCSCc2ccco2)cc1Cl | 0.8 | -106 | 0.1 | 95* | 2.1*
O=C(COC(=O)C1=COCCO1)Nc1ncc(C(F)(F)F)cc1Cl | 1.2 | 21 | 0.7 | 33 | 0.8
CSCC[C@H](NC(=O)Nc1ccc(C)cc1C)C(=O)O | 1 | -2 | 1.1 | -11 | 1
CCCCSCCCNC(=O)Nc1cccc(OC)c1 | 0.8 | 73* | 0.2 | 80* | 0.3
CC(C)Oc1cccc(C(=O)NC(=S)Nc2ccc3c4c(cccc24)CC3)c1 | 0.9 | -71 | 1.2 | -16 | 1.7
N#Cc1nc(COc2ccccc2Cl)oc1NCc1ccc(F)cc1 | 0.9 | 19 | 1 | 4 | 0.8
CSc1nc(-c2ccccc2)nc(N2CCCC2)c1C(C)=O | 0.9 | 25 | 0.9 | 6 | 0.8
COC(=O)C(NC(=O)C(C)Oc1ccccc1)C(C)C (stereo not given) | 0.9 | 1 | 0.7 | 31 | 1
SMILES | PLAP act | CYP2C9 inhib | CYP2C19 act | CYP2C19 inhib | CYP2C9 act
Cc1ccccc1NC(=O)CSc1nnc(-c2ccco2)c(-c2ccco2)n1 | 1.2 | 77* | 0.5 | 50 | 0.2
O=C(c1ccccc1)N1CCN(C2c3cccc4cccc(c34)C2NS(=O)(=O)c2ccccc2)CC1 (stereo not given) | 1.2 | 75* | 0.5 | 52* | 0.3
Cc1cc(Cl)ccc1OC(C)C(=O)N1CCCN(C(=O)C(C)Oc2ccc(Cl)cc2C)CC1 (stereo not given) | 1.4 | 2 | 0.8 | 22 | 1
Cc1cc(C)n2c(Br)c(CSc3nc4ccccc4o3)nc2n1 | 0.9 | 13 | 0.8 | 17 | 0.9
S=C(c1ccc2c(c1)OCO2)N1CCCCCC1 | 0.9 | 55* | 0 | 99* | 0.5
O=C(O)CCC(=O)N1CCc2cc(S(=O)(=O)NC3CCCC3)ccc21 | 1.1 | -7 | 1.2 | -16 | 1.1
CN1CCc2nc3sc(C(=O)C45CC6CC(CC(C6)C4)C5)c(N)c3cc2C1 | 1.3 | 30 | 0.8 | 17 | 0.7
COc1ccc(CN2C(=O)[C@@H]3C(c4ccccc4Cl)=NO[C@@H]3C2=O)cc1 | 1 | 70* | 0.1 | 87* | 0.3
Cc1ccc2nc(-c3ccccc3)cn2c1 | 0.9 | 48 | 0.2 | 81* | 0.5
O=C(CCNS(=O)(=O)c1ccccc1F)NCc1ccc2c(c1)OCO2 | 0.8 | 28 | 0.3 | 70* | 0.7
Cc1cc(F)ccc1NCc1cccnc1 | 1.1 | -8 | 0.5 | 50* | 1.1
Cc1cnn(C(=S)NCC2CCCO2)c1 (stereo not given) | 2.1* | 0 | 0.4 | 56* | 1
COC(=O)Cn1ncc2c(C)n(Cc3ccccc3)c(C)c2c1=O | 1.5 | 40 | 0.2 | 84* | 0.6
CCn1c(SCC(=O)c2ccc(O)c(O)c2)nnc1-c1ccccc1OC | 0.3 | -28 | 0.3 | 67* | 1.3
O=C(c1c(F)cccc1F)N1CCN(c2cccc(C(F)(F)F)c2)CC1 | 1.4 | 80* | 0.1 | 94* | 0.2
Cc1c(Br)c([N+](=O)[O-])nn1CC(=O)NCc1cccs1 | 1 | -9 | 0.8 | 23 | 1.1
COc1cc(C2=NOC(C(=O)Nc3ccc(C)cc3)C2)cc(OC)c1OC (stereo not given) | 0.9 | 12 | 0.6 | 40 | 0.9
CC1=NOC(=O)/C1=C\c1ccc(-c2ccc(Cl)cc2Cl)o1 | 0.9 | 49 | 0.5 | 48 | 0.5
CCCN(CCC)S(=O)(=O)c1cc(Br)cc2c1N(C(=O)CC)CC2 | 1.5 | 42 | 0.9 | 9 | 0.6
Cc1cc(C)cc(N(C(=O)Cn2nnc3ccccc32)C(C(=O)NCc2ccco2)c2ccncc2)c1 (stereo not given) | 0.8 | 13 | 0.7 | 33 | 0.9
O=C(CSCc1ccccc1Cl)NNC(=S)Nc1ccccc1 | 0.8 | 75* | 0.1 | 86* | 0.3
CCOc1ccc(N(Cc2cc3ccc(C)cc3[nH]c2=O)C(=O)COC)cc1 | 1.5 | 45 | 0.7 | 27 | 0.5
CC(=O)c1c(COC(=O)c2ccncc2)nc2ccccc2[n+]1[O-] | 1 | 35 | 0.1 | 92* | 0.6
COc1ccc2c(C(=O)CN3CC(C)OC(C)C3)c[nH]c2c1 (stereo not given) | 1.1 | 21 | 0.5 | 53* | 0.8
COCCn1nnnc1SCC(=O)c1ccccc1 | 0.9 | -89 | 0.3 | 67* | 1.9
Cc1noc(/C=C/NCc2cccnc2)c1S(=O)(=O)N(C)CC(=O)N1CCc2ccccc21 | 1 | 78* | 0.8 | 17 | 0.2

From PubChem
